# From PubChem BioAssay (NCATS)
# Inconclusive results are not listed. Entries that show only a call come without a potency. Some structures have more than one record in an assay (separate samples or runs), and their calls can disagree. Calls of active or inactive are those of the source. Unless noted, calls come from the whole dose curve; as a rule, active = well fitted curve in the direction sought with a large enough effect; inconclusive = small, poorly fitted or top-dose-only effect, or another doubt; inactive = no such curve, though single readings can be large; an effect the other way counts as inactive or inconclusive.
# Tests used:
# [1] = NCATS anti-infectives library activity on HEK293 viability as a counter-qHTS vs the C. elegans viability qHTS (AID 1745854)
# Outline: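 HEK293 cells, 1500 per well, exposed 24 hr at 37C in 5% CO2 to compounds in a 1:5 titration, up to 41.7 uM final. Viability read as CellTiter-Glo luminescence after 10 min at room temperature.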
# [2] = molecular target: Glutathione peroxidase 1 (Homo sapiens) (UniProt P07203); assay: Primary qHTS Assay for Inhibitors of Recombinant Selenoprotein Glutathione Peroxidase 1 (GPX1) (AID 1845191); note: nearly all actives have a fitted effect of over 65% in size
# Chain of Glutathione peroxidase 1 (Homo sapiens) (P07203 whole entry, looked up): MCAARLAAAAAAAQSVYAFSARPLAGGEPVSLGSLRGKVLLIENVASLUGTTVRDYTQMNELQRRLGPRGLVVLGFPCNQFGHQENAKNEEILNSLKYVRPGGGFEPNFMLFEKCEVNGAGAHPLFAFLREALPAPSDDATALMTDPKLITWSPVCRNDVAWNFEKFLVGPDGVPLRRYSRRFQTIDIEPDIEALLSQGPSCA
# Outline: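 Recombinant GPX1 (10 nM final) was preincubated with compound for 30 min at room temperature, then reacted with 1 mM GSH, 0.5 mM CHP, 0.5 mM NADPH and 100 nM glutathione reductase; NADPH fluorescence (340/450 nm) was read at 0 and 15 min.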
# [3] = molecular target: Phospholipid hydroperoxide glutathione peroxidase GPX4 (Homo sapiens) (UniProt P36969); assay: Primary qHTS Assay for Inhibitors of Recombinant Selenoprotein Glutathione Peroxidase 4 (GPX4) (AID 1845192); note: nearly all actives have a fitted effect of over 65% in size
# Chain of Phospholipid hydroperoxide glutathione peroxidase GPX4 (Homo sapiens) (P36969 whole entry, looked up): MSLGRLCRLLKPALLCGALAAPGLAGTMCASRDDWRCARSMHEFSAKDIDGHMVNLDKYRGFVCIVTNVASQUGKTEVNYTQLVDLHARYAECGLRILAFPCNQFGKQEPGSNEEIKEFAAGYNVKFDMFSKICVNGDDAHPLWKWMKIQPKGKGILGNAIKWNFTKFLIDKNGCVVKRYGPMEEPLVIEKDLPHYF
# Outline: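 GR-coupled readout: 100 nM GR, 1 mM GSH, 0.5 mM NADPH; NADPH fluorescence (ex 340/em 450 nm) read at t=0 and after 15 min RT. GPX4 200 nM, preincubated 30 min with compound; substrate 0.5 mM CHP.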
# [4] = molecular target: Metallo-beta-lactamase type 2 (Klebsiella pneumoniae) (UniProt C7C422); assay: qHTS to identify inhibitors of the New Delhi Metallo-beta-lactamase (NDM): assay validation screen against the NCATS LOPAC Collection (AID 1794843);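 note: nitrocefin turnover by NDM-1 measured as 485 nm absorbance at plateau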
# Chain of Metallo-beta-lactamase type 2 (Klebsiella pneumoniae) (C7C422 whole entry, looked up): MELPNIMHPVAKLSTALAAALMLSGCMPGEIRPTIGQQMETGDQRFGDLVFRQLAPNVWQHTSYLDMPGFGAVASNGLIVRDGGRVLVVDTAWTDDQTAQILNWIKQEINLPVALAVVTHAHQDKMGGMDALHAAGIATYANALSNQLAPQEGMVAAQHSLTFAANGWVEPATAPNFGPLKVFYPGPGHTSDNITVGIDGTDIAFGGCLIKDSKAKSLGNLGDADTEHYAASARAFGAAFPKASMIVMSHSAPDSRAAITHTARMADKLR
# Outline: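 NDM-1 at 2 nM final in 50 mM HEPES pH 7.0, 1 uM ZnSO4, 0.01% Tween20, preincubated with LOPAC compounds pinned in DMSO; 50 uM nitrocefin (stock) added. Hydrolysis read as absorbance at 485 nm in the plateau phase.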
# [5] = Viability counterscreen for antagonist of constitutive androstane receptor (CAR) against the NCATS DSHEA and TCM libraries (AID 1794837);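 note: compound exposure lasted 24 h before viability reading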
# Outline: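 Cells: HepG2 line carrying CYP2B6 reporter and hCAR, seeded and attached 5 h. Then pin-transferred test substances plus agonist CITCO at 48 uM final; 24 h incubation; fluorogenic viability reagent, 1 h.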
# [6] = Viability counterscreen for agonist of constitutive androstane receptor (CAR) against the NCATS DSHEA and TCM libraries (AID 1794838);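 note: HepG2 cells with CYP2B6 reporter and hCAR plus 0.75 µM PK11195 antagonist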
# Outline: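 Cell health was measured as CellTiter-Fluor signal in HepG2-CYP2B6-hCAR cells treated for 24 h with substances alongside the hCAR antagonist PK11195 (0.75 uM final).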
# [7] = molecular target: Nuclear receptor subfamily 1 group I member 3 (Homo sapiens) (UniProt Q14994); assay: Primary qHTS for agonist of constitutive androstane receptor (CAR) against the NCATS DSHEA and TCM libraries (AID 1794839);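 note: HepG2 cells expressing human CAR with a CYP2B6 reporter plus PK11195 antagonist; luciferase reporter luminescence read with ONE-Glo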
# Chain of Nuclear receptor subfamily 1 group I member 3 (Homo sapiens) (Q14994 whole entry, looked up): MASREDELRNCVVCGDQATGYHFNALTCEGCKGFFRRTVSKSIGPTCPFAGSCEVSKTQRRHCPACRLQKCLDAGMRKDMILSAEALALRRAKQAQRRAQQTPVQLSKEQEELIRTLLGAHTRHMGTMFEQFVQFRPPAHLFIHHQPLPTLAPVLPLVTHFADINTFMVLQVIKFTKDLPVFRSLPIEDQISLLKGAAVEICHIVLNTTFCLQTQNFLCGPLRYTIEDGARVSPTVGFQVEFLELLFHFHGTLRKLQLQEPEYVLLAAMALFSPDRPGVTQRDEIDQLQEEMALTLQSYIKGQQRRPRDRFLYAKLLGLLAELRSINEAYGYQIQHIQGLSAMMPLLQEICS
# Outline: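 qHTS, agonist mode: HepG2-CYP2B6-hCAR, 2,500 cells/well, 5 h attach; cpds + PK11195 0.75 µM final; 24 h, 37 °C, 5% CO2. Readouts: CellTiter-Fluor (405/540 nm), then ONE-Glo luminescence.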
# [8] = HepG2 viability counterscreen (readout 2: ATP content) against the NCATS DSHEA and TCM libraries (AID 1794840)
# Outline: (§1)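 Same wells read twice: first fluorescence from cleaved GF-AFC substrate (25 uM final, 30 min, 37C) for live-cell protease, then CellTiter-Glo luminescence after 30 min at room temperature for ATP. HepG2 cells were exposed ~24 h to substances.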
# [9] = HepG2 viability counterscreen (readout 1: protease activity) against the NCATS DSHEA and TCM libraries (AID 1794841);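 note: cells exposed to compounds for about 24 h before the protease read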
# Outline: as §1
# [10] = molecular target: Rap guanine nucleotide exchange factor 3 (Homo sapiens) (UniProt O95398); assay: Confirmatory qHTS for antagonist of cAMP-regulated guanine nucleotide exchange factor 3 (EPAC1) (AID 1645880); note: nearly all actives have a fitted effect of over 55% in size; note: potency is the fitted concentration of half-maximal effect
# Chain of Rap guanine nucleotide exchange factor 3 (Homo sapiens) (O95398 whole entry, looked up): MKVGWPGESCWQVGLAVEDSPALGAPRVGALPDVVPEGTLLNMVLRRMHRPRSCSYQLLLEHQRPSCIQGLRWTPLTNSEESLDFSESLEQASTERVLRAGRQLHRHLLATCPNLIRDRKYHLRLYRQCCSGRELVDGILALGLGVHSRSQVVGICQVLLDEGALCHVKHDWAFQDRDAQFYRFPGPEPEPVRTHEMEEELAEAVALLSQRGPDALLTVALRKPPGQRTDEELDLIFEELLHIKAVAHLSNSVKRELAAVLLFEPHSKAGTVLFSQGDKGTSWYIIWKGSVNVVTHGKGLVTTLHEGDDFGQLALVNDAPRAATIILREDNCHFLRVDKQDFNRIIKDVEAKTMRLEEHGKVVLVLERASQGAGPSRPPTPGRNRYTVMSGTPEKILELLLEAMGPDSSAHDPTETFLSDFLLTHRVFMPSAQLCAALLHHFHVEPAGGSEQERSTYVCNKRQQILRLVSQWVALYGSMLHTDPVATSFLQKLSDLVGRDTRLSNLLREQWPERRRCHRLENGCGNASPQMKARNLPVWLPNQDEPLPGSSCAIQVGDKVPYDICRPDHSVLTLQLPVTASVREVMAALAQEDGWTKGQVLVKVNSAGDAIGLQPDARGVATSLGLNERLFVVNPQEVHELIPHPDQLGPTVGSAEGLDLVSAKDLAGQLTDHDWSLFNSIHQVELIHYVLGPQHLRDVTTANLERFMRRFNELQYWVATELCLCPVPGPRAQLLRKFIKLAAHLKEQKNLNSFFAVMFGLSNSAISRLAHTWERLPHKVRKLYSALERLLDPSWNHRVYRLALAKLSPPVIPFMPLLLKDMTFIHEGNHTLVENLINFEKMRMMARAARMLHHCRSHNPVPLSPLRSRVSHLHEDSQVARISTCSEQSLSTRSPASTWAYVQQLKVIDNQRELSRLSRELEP
# Outline: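 Nucleotide exchange uses 100 nM EPAC1, 250 nM RAP1B-BODIPY-GDP and 50 uM GDP, with compounds in a concentration-titration series. After 5 min at room temperature, fluorescence (480 nm ex/540 nm em) is read every 5 min for 30 min. Data are normalized to control ATA and DMSO.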
# [11] = molecular target: Rap guanine nucleotide exchange factor 3 (Homo sapiens) (UniProt O95398); assay: Confirmatory qHTS for agonist of cAMP-regulated guanine nucleotide exchange factor 3 (EPAC1) (AID 1645881);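 note: EPAC1 catalysed release of BODIPY-GDP from Rap1B seen as fluorescence loss; nearly all actives have a fitted effect of over 75% in size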
# [12] = molecular target: Rap guanine nucleotide exchange factor 4 (Homo sapiens) (UniProt Q8WZA2); assay: Confirmatory qHTS for agonist of cAMP-regulated guanine nucleotide exchange factor 4 (EPAC2) (AID 1645884);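 note: nucleotide exchange releases bodipy-GDP from Rap1 and this lowers its fluorescence; nearly all actives have a fitted effect of over 65% in size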; note: potency is the fitted concentration of half-maximal effect
# Chain of Rap guanine nucleotide exchange factor 4 (Homo sapiens) (Q8WZA2 whole entry, looked up): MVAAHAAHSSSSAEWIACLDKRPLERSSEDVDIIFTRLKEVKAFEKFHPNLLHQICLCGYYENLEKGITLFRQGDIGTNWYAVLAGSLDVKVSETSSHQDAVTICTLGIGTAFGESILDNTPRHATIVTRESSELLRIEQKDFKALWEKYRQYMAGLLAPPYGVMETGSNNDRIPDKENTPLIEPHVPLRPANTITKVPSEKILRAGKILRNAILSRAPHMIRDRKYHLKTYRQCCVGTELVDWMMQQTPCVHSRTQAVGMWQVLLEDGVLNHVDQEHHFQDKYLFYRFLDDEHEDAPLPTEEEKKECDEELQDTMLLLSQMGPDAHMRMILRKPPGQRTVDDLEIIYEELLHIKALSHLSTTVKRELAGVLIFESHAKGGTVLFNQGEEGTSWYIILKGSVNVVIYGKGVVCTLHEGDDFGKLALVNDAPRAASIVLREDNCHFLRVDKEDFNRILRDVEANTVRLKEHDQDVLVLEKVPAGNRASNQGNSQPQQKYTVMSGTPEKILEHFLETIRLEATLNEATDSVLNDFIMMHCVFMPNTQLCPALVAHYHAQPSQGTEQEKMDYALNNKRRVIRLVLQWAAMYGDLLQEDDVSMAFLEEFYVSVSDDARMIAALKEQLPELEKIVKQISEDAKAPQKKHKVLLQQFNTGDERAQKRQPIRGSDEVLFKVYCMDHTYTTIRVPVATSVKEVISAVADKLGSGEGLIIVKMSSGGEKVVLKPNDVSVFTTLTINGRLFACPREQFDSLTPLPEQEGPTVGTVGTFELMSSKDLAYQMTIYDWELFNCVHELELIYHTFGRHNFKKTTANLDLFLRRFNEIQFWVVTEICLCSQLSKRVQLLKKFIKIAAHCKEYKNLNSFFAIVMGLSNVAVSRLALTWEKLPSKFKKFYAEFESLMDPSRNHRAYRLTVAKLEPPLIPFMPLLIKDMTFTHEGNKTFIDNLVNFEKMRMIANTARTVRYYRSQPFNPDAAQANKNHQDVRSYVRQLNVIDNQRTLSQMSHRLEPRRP
# [13] = molecular target: Rap guanine nucleotide exchange factor 4 (Homo sapiens) (UniProt Q8WZA2); assay: Confirmatory qHTS for antagonist of cAMP-regulated guanine nucleotide exchange factor 4 (EPAC2) (AID 1645885); note: nearly all actives have a fitted effect of over 25% in size; note: potency is the fitted concentration of half-maximal effect
# [14] = molecular target: Rap guanine nucleotide exchange factor 3 (Homo sapiens) (UniProt O95398); assay: Counterscreen qHTS for antagonist of cAMP-regulated guanine nucleotide exchange factor 3 (EPAC1) (AID 1645888);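 note: fluorescence loss as bound BODIPY-GDP is released from Rap1B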
# Outline: (§2)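 Measured: fluorescence of BODIPY-GDP bound to Rap1B, which falls as exchange proceeds. Conditions include 50 uM competing GDP, 5 and 30 min reads, and a later cAMP challenge for antagonist detection.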
# [15] = molecular target: Catechol O-methyltransferase (Homo sapiens) (UniProt P21964); assay: Confirmatory Screen for Target Class Profiling of Small Molecule Inhibitors of Methyltransferases (AID 1745852; calls by dose curve); conditions: MTase-Glo luminescence, SAH detection, recombinant enzyme; measured here: COMT max response; stronger effect = lower value
# Chain of Catechol O-methyltransferase (Homo sapiens) (P21964 whole entry, looked up): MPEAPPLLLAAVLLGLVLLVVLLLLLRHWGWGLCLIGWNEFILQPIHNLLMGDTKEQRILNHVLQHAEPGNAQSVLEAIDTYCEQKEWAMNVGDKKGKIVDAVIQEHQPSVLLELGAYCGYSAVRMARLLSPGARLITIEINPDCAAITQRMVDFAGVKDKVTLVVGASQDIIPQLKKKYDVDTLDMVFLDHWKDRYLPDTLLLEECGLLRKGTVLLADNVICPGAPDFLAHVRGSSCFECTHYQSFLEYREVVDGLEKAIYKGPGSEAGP
# [16] = molecular target: Guanidinoacetate N-methyltransferase (Homo sapiens) (UniProt Q14353); assay: as above; conditions: MTase-Glo luminescence, SAH detection, recombinant enzyme; at 57.3 µM (top of the series)
# [17] = molecular target: Nicotinamide N-methyltransferase (Homo sapiens) (UniProt P40261); assay: as above; conditions: MTase-Glo luminescence, SAH detection, recombinant enzyme; measured here: NNMT max response; stronger effect = lower value
# Chain of Nicotinamide N-methyltransferase (Homo sapiens) (P40261 whole entry, looked up): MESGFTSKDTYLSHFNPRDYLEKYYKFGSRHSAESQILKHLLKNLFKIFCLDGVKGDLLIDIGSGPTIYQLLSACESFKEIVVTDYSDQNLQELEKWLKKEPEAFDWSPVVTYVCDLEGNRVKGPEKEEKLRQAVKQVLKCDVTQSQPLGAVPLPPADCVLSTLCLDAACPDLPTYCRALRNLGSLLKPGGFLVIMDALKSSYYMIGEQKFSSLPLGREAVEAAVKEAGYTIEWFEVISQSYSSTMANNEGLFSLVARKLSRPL
# [18] = molecular target: Phenylethanolamine N-methyltransferase (Homo sapiens) (UniProt P11086); assay: as above; conditions: MTase-Glo luminescence, SAH detection, recombinant enzyme; measured here: PNMT max response; stronger effect = lower value
# Chain of Phenylethanolamine N-methyltransferase (Homo sapiens) (P11086 whole entry, looked up): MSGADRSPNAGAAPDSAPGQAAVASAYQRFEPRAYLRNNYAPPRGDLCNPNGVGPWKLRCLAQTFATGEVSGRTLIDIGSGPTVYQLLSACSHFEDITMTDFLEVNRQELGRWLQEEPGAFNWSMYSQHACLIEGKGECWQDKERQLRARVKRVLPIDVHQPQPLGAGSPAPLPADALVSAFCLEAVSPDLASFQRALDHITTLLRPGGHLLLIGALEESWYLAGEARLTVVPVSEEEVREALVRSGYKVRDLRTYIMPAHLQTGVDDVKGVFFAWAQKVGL
# [19] = molecular target: Rap guanine nucleotide exchange factor 3 (Homo sapiens) (UniProt O95398); assay: Counterscreen qHTS for agonist of cAMP-regulated guanine nucleotide exchange factor 3 (EPAC1) (AID 1645889); note: nearly all actives have a fitted effect of over 40% in size
# Outline: as §2
# [20] = NCATS anti-infectives library activity on the primary C. elegans qHTS viability assay (AID 1745855; calls by dose curve)
# Outline: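 Viability is taken from GFP fluorescence of PE254-GFP-FLuc C. elegans imaged by laser cytometry over 7 days. Ten L1 worms per well grow at 21 °C on TOP10 E. coli capsules with titrated compound; levamisole marks toxicity.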
structure (smiles),measurement,setting,value
CCN(CC)C(=O)/C(C#N)=C/c1cc(O)c(O)c([N+](=O)[O-])c1,Potency,[1],inactive
same,Potency,[2],inactive
same,Potency,[3],inactive
Oc1ccc(O)cc1,outcome,[4],inactive
same,Potency,[2],inactive
C/C=C/c1ccc(OC)cc1,outcome,[5],inactive
same,outcome,[6],inactive
same,outcome,[7],inactive
same,outcome,[8],inactive
same,outcome,[9],inactive
same,Potency,[2],inactive
same,Potency,[3],inactive
C=C1C(=C/C=C2\CCC[C@]3(C)[C@@H]([C@H](C)/C=C/[C@@H](O)C4CC4)CC[C@@H]23)C[C@@H](O)C[C@@H]1O,Potency,[1],inactive
same,Potency,[2],inactive
C#C[C@]1(OC(C)=O)CC[C@H]2[C@@H]3CCC4=C[C@@H](OC(C)=O)CC[C@@H]4[C@H]3CC[C@@]21C,Potency,[10],inactive
same,outcome,[11],inactive
same,Potency,[12],inactive
same,Potency,[13],inactive
same,Potency,[2],inactive
same,Potency,[3],inactive
Nc1cc(Cl)c(NC2=NCCN2)c(Cl)c1,outcome,[4],inactive
same,Potency,[2],inactive
Cc1cc(N)c2cc(NC(=O)Nc3ccc4nc(C)cc(N)c4c3)ccc2n1,Potency,[10],25 µM (active)
same,Potency,[12],25.1 µM (active)
same,Potency,[13],35 µM (active)
NCCC(O)(P(=O)(O)O)P(=O)(O)O,Potency,[1],inactive
same,Potency,[2],inactive
same,Potency,[3],inactive
O=C(Nc1ccc(Oc2ccc(Cl)cc2)c(Cl)c1)c1cc(I)cc(I)c1O,Potency,[10],30.1 µM (active)
same,outcome,[11],inactive
same,Potency,[12],inactive
same,outcome,[14],inactive
CC(C)C[C@H]1C(=O)N2CCC[C@H]2[C@]2(O)O[C@](NC(=O)[C@@H]3C=C4c5cccc6[nH]c(Br)c(c56)C[C@H]4N(C)C3)(C(C)C)C(=O)N12,Potency,[10],inactive
same,outcome,[11],inactive
same,Potency,[12],inactive
same,Potency,[13],inactive
same,activity,[15],7.86%
same,"activity change, negative = inhibition",[16],3.94%
same,activity,[17],-2.85%
same,activity,[18],4.08%
same,outcome,[4],inactive
same,Potency,[2],inactive
same,Potency,[3],inactive
CC(Cc1cccc(C(F)(F)F)c1)NCCOC(=O)c1ccccc1 (centres undefined),outcome,[11],inactive
same,Potency,[12],inactive
same,Potency,[13],49.4 µM (active)
c1ccc(-c2ccc(C(c3ccccc3)n3ccnc3)cc2)cc1 (centres undefined),Potency,[10],inactive
same,outcome,[11],inactive
same,Potency,[12],inactive
same,Potency,[13],13.9 µM (active) and inactive
same,outcome,[14],inactive
same,Potency,[19],inactive
same,Potency,[2],inactive
same,Potency,[3],inactive
CC[C@H](C)C(=O)O[C@H]1CCC=C2C=C[C@H](C)[C@H](CC[C@@H]3C[C@@H](O)CC(=O)O3)[C@H]21,activity,[15],-80.2%
same,"activity change, negative = inhibition",[16],-3.09%
same,activity,[17],-8.02%
same,activity,[18],-5.04%
same,outcome,[4],inactive
same,Potency,[2],inactive
same,Potency,[3],inactive
COc1cc2c(cc1O)CC[C@@H]1[C@@H]2CC[C@]2(C)[C@@H](O)CC[C@@H]12,Potency,[10],inactive
same,outcome,[11],inactive
same,Potency,[12],inactive
same,Potency,[13],inactive
same,outcome,[4],inactive
same,Potency,[2],inactive
same,Potency,[3],inactive
Nc1ccc(C(=O)O)cc1,outcome,[5],inactive
same,outcome,[6],inactive
same,outcome,[7],inactive
same,outcome,[8],inactive
same,outcome,[9],inactive
same,Potency,[2],inactive
same,Potency,[3],inactive
CC(O)(P(=O)(O)O)P(=O)(O)O,"activity change, negative = cytotoxicity",[1],0.883% [at 8.35 µM] (inactive)
same,Potency,[2],inactive
same,Potency,[3],inactive
O=c1ccc2ccccc2o1,Potency,[1],inactive
same,Potency,[20],inactive
same,outcome,[5],inactive
same,outcome,[6],inactive
same,outcome,[7],inactive
same,outcome,[8],inactive
same,outcome,[9],inactive
same,Potency,[2],inactive
same,Potency,[3],inactive
COc1ccc(/C=C/C(=O)c2ccc(OC)cc2OC)cc1,outcome,[11],inactive
same,Potency,[12],inactive
same,Potency,[13],15.6 µM (active) and inactive
same,outcome,[14],inactive
same,Potency,[19],inactive
CCCCCCCCCCCCCCCCOP(=O)([O-])OCC[N+](C)(C)C,"activity change, negative = cytotoxicity",[1],-18.3% [at 8.35 µM] (inactive)
same,outcome,[20],inactive [at 8.33 µM]
same,Potency,[2],inactive
same,Potency,[3],inactive
C[n+]1c2cc(N)ccc2cc2ccc(N)cc21 (tested in a mixture with another compound),Potency,[10],inactive
same,Potency,[13],inactive
same,Potency,[2],inactive
same,Potency,[3],inactive
CC1=C(C(=O)OC(C)C)C(c2cccc([N+](=O)[O-])c2)C(C(=O)OC2CN(C(c3ccccc3)c3ccccc3)C2)=C(N)N1 (centres undefined),Potency,[10],inactive
same,outcome,[11],inactive
same,Potency,[12],inactive
same,Potency,[13],inactive
same,Potency,[2],inactive
same,Potency,[3],inactive
CC(=O)O[C@H]1C[C@@H]2CC[C@@H]3[C@H](CC[C@@]4(C)[C@H]3C[C@H]([N+]3(C)CCCCC3)[C@@H]4OC(C)=O)[C@@]2(C)C[C@@H]1[N+]1(C)CCCCC1,outcome,[4],inactive
same,Potency,[2],inactive
same,Potency,[3],inactive
CC(C)COC(=O)c1ccc(N)cc1,Potency,[2],inactive
COc1cccc(OC)c1C(=O)N[C@@H]1C(=O)N2[C@@H]1SC(C)(C)[C@@H]2C(=O)O,Potency,[2],inactive
CC(CCc1ccccc1)NCC(O)c1ccc(O)c(C(N)=O)c1 (centres undefined),outcome,[4],inactive
same,Potency,[2],inactive
same,Potency,[3],inactive
CC(=O)CC(c1ccc([N+](=O)[O-])cc1)c1c(O)c2ccccc2oc1=O (centres undefined),Potency,[2],inactive
C[C@]12CCC(=O)C=C1[C@@H]1C[C@@H]1[C@H]1[C@@H]3[C@@H]4C[C@@H]4[C@@]4(CCC(=O)O4)[C@@]3(C)CC[C@@H]12,Potency,[2],inactive
CCCC1O[C@@H]2C[C@H]3[C@@H]4CCC5=CC(=O)C=C[C@]5(C)[C@H]4[C@@H](O)C[C@]3(C)[C@]2(C(=O)CO)O1 (some centres undefined),outcome,[4],inactive
same,Potency,[2],inactive
same,Potency,[3],inactive
